Data from PubChem BioAssay (NCATS).
Records with an inconclusive call do not appear. Active and inactive are the calls of the source. Unless noted, calls come from the whole dose curve; as a rule, active = well fitted curve in the direction sought with a large enough effect; inconclusive = small, poorly fitted or top-dose-only effect, or another doubt; inactive = no such curve, though single readings can be large; an effect the other way counts as inactive or inconclusive.

Assays:
[1] = Cell Viability - BJ (AID 421; calls by dose curve;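 note: potency is the fitted concentration of half-maximal effect; cells exposed to compound for 40 hours at 37 °C before readout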); details: BJ fibroblast viability, qHTS
Summary of the method: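 Luminescent ATP signal (CellTiter-Glo, 20 min at room temperature) served as the read-out of viable BJ cells after 40 hours of compound treatment. Responses were scaled between DMSO and 100 uM tamoxifen, and AC50 values were obtained by Hill modeling.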

[2] = Cell Viability - Jurkat (AID 426;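 active = dose-dependent loss of cell ATP signal giving a full or clear fitted curve, ranked by lower potency value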;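 note: potency is the fitted concentration of half-maximal effect; cells exposed to compound for 40 hours at 37 °C before ATP read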); details: qHTS
Summary of the method: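 Cytotoxicity was scored as loss of cellular ATP, measured by luciferase-based luminescence, in Jurkat clone E6-1 cells after 40 h compound treatment; tamoxifen and doxorubicin served as positive controls.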

[3] = Cell Viability - Hek293 (AID 427;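 active = compounds whose dose-response curve shows a full or clear partial loss of cell viability, called from curve shape rather than a numeric limit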;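 note: potency is the fitted concentration of half-maximal effect; cells exposed to compound for 40 hours at 37 °C before reading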); details: qHTS
Summary of the method: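 Luminescent ATP read-out (CellTiter-Glo, 20 min RT) after 40 hr compound exposure at 37 °C in complete medium. Signal normalized to DMSO (basal) and 100 uM tamoxifen (100% inhibition); concentration-response fitted with the standard Hill equation to give AC50.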

[4] = Cell Viability - HepG2 (AID 433; calls by dose curve;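 note: potency is the fitted concentration of half-maximal effect; potency for ATP loss meaning cytotoxicity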); details: qHTS
Summary of the method: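 Cytotoxicity is scored as loss of intracellular ATP in HepG2 cells exposed to compounds for 40 h. Concentration-response curves, normalized to DMSO and 100 uM tamoxifen, give AC50 values.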

[5] = Cell Viability - MRC5 (AID 434; calls by dose curve;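 note: potency is the fitted concentration of half-maximal effect; cells exposed to compound for 40 hours at 37 °C; potency reflects cytotoxicity seen as loss of intracellular ATP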); details: MRC5 lung fibroblast viability, qHTS
Summary of the method: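 ATP luminescence read-out (CellTiter-Glo, 20 min RT) after 40 hr, 37 °C compound exposure of 1500 MRC5 cells/well. Data normalized to DMSO (basal) and 100 uM tamoxifen (100% inhibition); AC50 from standard Hill equation.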

[6] = Cell Viability - SK-N-SH (AID 435; calls by dose curve;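 note: potency is the fitted concentration of half-maximal effect; compound exposure lasted 40 h at 37 °C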); details: SK-N-SH neuroblastoma cell viability qHTS
Summary of the method: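 Cells seeded at 1500 per well and incubated 5 hr at 37 °C. Compound added, then 40 hr at 37 °C. CellTiter-Glo added, 20 min at room temperature, luminescence read.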

[7] = target: Mitogen-activated protein kinase 10 (Mus musculus) (UniProt Q61831); experiment: JNK3 AlphaScreen Assay (AID 530; active = well fitted curve in either direction with a large enough effect, not every such curve was filed as active;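 note: kinase came from lysate of stimulated human HepG2 cells; signal reports phosphorylation of biotinylated GST-cJun 1-79 at Ser73 with 10 µM ATP; % is set by controls: 0 for no effect and ±100 for the full control effect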)
Summary of the method: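 HepG2 lysate (IL-1b/TNFa pre-activated) + biotin-GST-cJun 1-79 + anti-pSer73 cJun; cpd titration, 15 min RT; ATP 10 uM start; Tris pH 7.6, MgCl2, DTT, vanadate; beads in EDTA buffer; AlphaScreen.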

[8] = Cell Viability - N2a (AID 540); details: N2a mouse neuroblastoma cell viability; activity change, negative = cytotoxicity: at 92.2 µM (top of the series);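 note: cells exposed to compound for 40 h at 37 °C; plate controls were DMSO alone for no effect and tamoxifen control for full effect; nearly all actives have a fitted effect of over 45% in size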
Summary of the method: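 In this qHTS cytotoxicity screen, ATP-dependent luciferase luminescence reports viable N2a cells after a 40 hr compound exposure in complete culture medium. Potencies are AC50 values from standard Hill equation fits.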

[9] = Cell Viability - NIH 3T3 (AID 541); details: NIH 3T3 cell viability, qHTS; activity change, negative = cytotoxicity: at 92.2 µM (top of the series);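 note: plate controls were DMSO alone for no effect and tamoxifen positive control for full effect; nearly all actives have a fitted effect of over 25% in size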
Summary of the method: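 In this cytotoxicity screen, acute toxicity is scored as an ATP drop measured by CellTiter-Glo in NIH 3T3 fibroblasts following a 40 hr, 37 °C incubation with compound.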

[10] = Cell Viability - HUV-EC-C (AID 542); note: % is set by controls: 0 for no effect and ±100 for the full control effect; nearly all actives have a fitted effect of over 35% in size
Summary of the method: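 Concentration-dependent ATP loss in HUV-EC-C cells is the measure. Exposure lasts 40 hr at 37 °C; luminescence follows CellTiter-Glo addition, and Hill fits give AC50.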

[11] = Cell Viability - H-4-II-E (AID 543); note: % is set by controls: 0 for no effect and ±100 for the full control effect; nearly all actives have a fitted effect of over 35% in size
Summary of the method: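 AC50 from Hill-modelled qHTS concentration-response curves. H-4-II-E rat hepatoma cells in complete medium, 40 hr exposure at 37 °C, viability by CellTiter-Glo ATP luminescence.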

[12] = Cell Viability - SH-SY5Y (AID 544); details: SH-SY5Y neuroblastoma cell viability; viability change, negative = cytotoxic: at 92.2 µM (top of the series); note: nearly all actives have a fitted effect of over 55% in size
Summary of the method: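 Quantitative HTS in SH-SY5Y neuroblastoma cells, 40 hr treatment at 37 °C, ATP content by luciferase luminescence; AC50 from Hill fits.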

[13] = Cell Viability - Renal Proximal Tubule (AID 545); details: renal proximal tubule cells viability, primary cells of rat origin; activity change, negative = cytotoxicity: at 91.7 µM (top of the series); note: nearly all actives have a fitted effect of over 40% in size
Summary of the method: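 Cytotoxicity is scored as a concentration-dependent drop in cellular ATP in primary rat renal proximal tubule cells exposed for 40 hr. AC50 derives from Hill modelling.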

[14] = Cellular Toxicity (caspase-3) HepG2 (AID 654);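 note: cells exposed to compound for 16 hours before reading; 0% = DMSO alone and 100% = caspase signal from 100 µM tamoxifen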
Summary of the method: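 Concentration-response AC50 values reflect caspase-3/7 induction in HepG2 cells after 16 hours of compound exposure, quantified by luminescence from liberated aminoluciferin and referenced to 100 uM tamoxifen as full stimulation.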

[15] = Cellular Toxicity (caspase-3) Jurkat (AID 655); details: Jurkat caspase-3 activation, luminescence; caspase-3 activation: at 92.2 µM (top of the series), DMSO = 0%, tamoxifen = 100%;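 note: cells exposed to compound for 16 h at 37 °C before reading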
Summary of the method: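 Caspase 3/7 activation is scored as increased luminescence in Jurkat cells cultured with compound for 16 hours in complete medium. AC50 values come from Hill fits of qHTS concentration-response data normalized to DMSO and 100 uM tamoxifen controls.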

[16] = Cellular Toxicity (caspase-3) HUV-EC-C (AID 656)
Summary of the method: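 Read-out: luminescence proportional to caspase 3/7 activity, measured 20 min after adding Caspase-Glo 3/7 reagent. Cells (HUV-EC-C) had received compound for 16 hr at 37°C. Increases relative to DMSO and 100 uM tamoxifen gave concentration-response AC50 values.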

[17] = Cellular Toxicity (caspase-3) SHSY5Y (AID 657)
Summary of the method: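 Cells plated and incubated 5 h at 37 °C, dosed over a concentration range, incubated 16 h, then given Caspase-Glo 3/7 reagent for 1 h at room temperature before luminescence reading. Staurosporine (10 uM) defined full stimulation.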

[18] = Cellular Toxicity (caspase-3) BJ (AID 658); details: Potency: caspase-3 activation;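 note: 0% = DMSO basal and 100% = 10 µM staurosporine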
Summary of the method: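 qHTS, BJ fibroblasts, 1000 cells/well; 5 hr preincubation, 16 hr compound, 37 °C; Caspase-Glo 3/7 reagent, 1 hr RT; luminescence. DMSO = 0%, 10 uM staurosporine = 100%. Hill-equation AC50.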

[19] = Cellular Toxicity (caspase-3) MRC-5 (AID 659);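 note: 0% = DMSO basal and 100% = 10 µM staurosporine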
Summary of the method: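 MRC-5 fibroblasts, 1500/well; 16 h cpd, 37 °C; Caspase-Glo 3/7, 1 h RT; lumi read. Norm: DMSO = 0%, 10 uM staurosporine = 100%. Hill-fit AC50 from qHTS conc-response.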

[20] = Cellular Toxicity (caspase-3) Mesangial (AID 660); details: mesangial cells, normalized: DMSO 0%, 100 µM tamoxifen 100%; at 91.7 µM (top of the series);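 note: cells exposed to compound for 16 h before the caspase read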
Summary of the method: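 AC50 values come from Hill-equation fits of caspase 3/7 activation, measured as Caspase-Glo luminescence in human glomerular mesangial cells exposed to compound for 16 h at 37 °C; 100% set by 100 uM tamoxifen.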

[21] = Cellular Toxicity (caspase-3) SK-N-SH (AID 661); details: SK-N-SH caspase-3 activation, qHTS; caspase-3 activation: at 91.7 µM (top of the series), DMSO as zero, staurosporine as full;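 note: 0% = DMSO basal and 100% = 10 µM staurosporine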
Summary of the method: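 Apoptosis readout in SK-N-SH neuroblastoma: Caspase-Glo 3/7 luminescence following 16 hr treatment in complete culture medium. Normalization used DMSO and 10 uM staurosporine controls.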

[22] = Cellular Toxicity (caspase-3) H-4-II-E (AID 663); details: H-4-II-E rat hepatoma; Potency: caspase-3 activation; caspase-3 activation: at 92.2 µM (top of the series), scaled: DMSO 0%, 100 µM tamoxifen 100%;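 note: cells exposed to compound for 16 hr before readout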
Summary of the method: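 H-4-II-E rat hepatoma, 1500 cells/well, 5 hr settle at 37 °C; compound 16 hr, 37 °C, complete medium; Caspase-Glo 3/7, 20 min RT; luminescence. DMSO = 0%, 100 uM tamoxifen = 100%; Hill-equation AC50.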

CCCCCC/C(C=O)=C\c1ccccc1
inactive: Potency [1] > 92 µM | Potency [2] > 92 µM | Potency [3] > 92 µM | Potency [4] > 92 µM | Potency [5] > 92 µM | Potency [6] > 92 µM | Potency [7] | Potency [8] | Potency [9] | Potency [10] | Potency [11] | Potency [12] | Potency [13] | Potency [14] | Potency [15] | Potency [16] | Potency [17] | Potency [18] | outcome [19] | caspase-3 activation [20] 1.26% | caspase-3 activation [21] -0.582% | caspase-3 activation [22] 0.146%
